Source: PubChem BioAssay (National Center for Advancing Translational Sciences (NCATS))
A549 viability = Nrf2 qHTS screen for inhibitors: counterscreen for cytotoxicity | A549 ARE-Fluc cells, CellTiter-Fluor viability, 18-24 h | Potency, µM (top dose mostly 46 µM), usual class: inhibitors | hit rate 0.16% among 390,000
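Cytotoxicity counterscreen: CellTiter-Fluor fluorescence was measured in A549 ARE_Fluc cells after 18-24 h of compound exposure in a concentration series. The subsequent BugLite luminescent read reports ARE-luciferase activity.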
Nrf2 ARE act = qHTS of Nrf2 Activators; Potency, µM (top dose mostly 46.1 µM), most hits filed as activators; hit rate 0.31% among 410,000; AID 624171, 2012; AREc32 ARE-luciferase reporter (MCF7-derived line), luminescence, 24 h; further: nearly all actives have a fitted effect of over 65% in size
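ARE-driven firefly luciferase activity in AREc32 cells measured after a 24 hr compound exposure at 37 deg C, using Steady-Glo reagent and a 30 min room-temperature hold.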
Nrf2 inh = Nrf2 qHTS screen for inhibitors. hit rate 2.1% among 360,000. A549 ARE-Fluc reporter, luciferase luminescence, 18-24 h. Potency, µM (doses to about 46 µM), usual class: inhibitors; further: nearly all actives have a fitted effect of over 60% in size
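Nrf2 activity is the BugLite luminescence, read 15 min after reagent at room temperature, following CellTiter-Fluor cytotoxicity readout (30 min, 37C). Compound titrations were applied for 18-24 h to 5000 A549 ARE_Fluc cells/well in 5% FBS OPTI-MEM.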
ELG1 repair inh = qHTS screen for small molecules that inhibit ELG1-dependent DNA repair in human embryonic kidney (HEK293T) cells expressing luciferase-tagged ELG1; hit rate 2.3% among 330,000; HEK293T ELG1-luciferase reporter, luminescence, 16 h; DNA damage induced by 5-fluorouridine; AID 504467, 2011; Potency, µM (series often up to 46.1 µM), hits mostly inhibitors; further: nearly all actives have a fitted effect of over 55% in size
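Cells (2,000 per well) received 5-fluorouridine plus test compound or DMSO and were incubated 16 hr at 37 °C, 5% CO2. Luciferase activity was read by luminescence 30 min after ONE-Glo addition; signal suppression marked inhibition of damage-induced ELG1 function.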
A number is an active result; – = inactive; ? = inconclusive; · = not tested or not shown; ! = a repeat was not active. Rows were chosen to be rich in hits. Some 3.7% of all compounds tested hit in one or more screens of this group. The call rests on the fitted dose curve; in most records, active means well fitted curve in the direction sought with a large enough effect; inconclusive means small, poorly fitted or top-dose-only effect, or another doubt; inactive means no such curve, though single readings can be large; an effect the other way counts as inactive or inconclusive.

SMILES	A549 viability	Nrf2 ARE act	Nrf2 inh	ELG1 repair inh
COc1ccc([C@@H]2C(C#N)=C(N)S[C@@H](c3ccccc3)[C@@H]2[N+](=O)[O-])cc1	–	–	21µM	–
Cc1cc2c(SCC(=O)NC3CCCCC3)ncnc2s1	–	–	?	–
COc1cccc(NC(=O)C(C)Sc2nnc(C3CC3)n2C2CC2)c1 (stereo not drawn)	–	–	–	–
COC(=O)c1ccc(N=C2S/C(=C\c3cc(C)n(-c4cccnc4)c3C)C(=O)N2C)cc1	?	–	26µM	?
CC(=O)N1c2ccc(S(=O)(=O)Nc3ccc(C)c(C)c3)cc2CC1C (stereo not drawn)	?	·	10µM	·
COc1ccc(CN2CCCC(C(=O)Nc3cccc(-n4cccn4)c3)C2)c(F)c1 (stereo not drawn)	–	–	–	16µM
CC1CCc2c(sc3nc(CN4CCOCC4)nc(N4CCc5ccccc5C4)c23)C1 (stereo not drawn)	–	–	–	?
CCCCOc1ccc(CNC(=O)c2ccc(NC(=O)N3CCSc4ncccc43)cc2)cc1	–	–	–	·
O=C(CN1CCN(c2ccccn2)CC1)Nc1ccc(OCc2ccccc2)cc1	–	–	21µM	?
COc1ccc(C(=O)NCc2nnc(SCC(=O)N3CCCC3)o2)cc1	–	–	–	–
CN1/C(=C\C(=S)NC(=O)c2ccc([N+](=O)[O-])cc2)C(C)(C)c2ccccc21	–	–	?	–
COc1ccc(S(=O)(=O)N2CCCC(C(=O)NCC3CCCO3)C2)cc1OC (stereo not drawn)	–	–	–	–
CC(=O)Nc1ccc(OCC(O)Cn2c3ccccc3c3ccccc32)cc1 (stereo not drawn)	–	–	–	18.4µM
O=S1(=O)c2cccc3cccc(c23)N1Cc1nnc(-c2ccccc2Br)o1	–	–	20.6µM	23.1µM
COCCNC(=O)C1(C)Cc2c(-c3ccc4c(c3)OCO4)ccnc2O1 (stereo not drawn)	·	–	·	·
CCOc1ccc(CCNC(=O)CN2C(=O)COc3ccc(S(=O)(=O)N4CCCCCC4)cc32)cc1	–	–	–	·
O=C1C=CC(=C(c2ccc(O)cc2)c2ccc(O)cc2)C=C1	23µM	–	13µM	13µM
COc1ccc(-c2noc(=O)n2Cc2ccccc2F)cc1	–	–	–	–
CN1CCCC1CCNc1ncnc2ccc(-c3ccc4c(c3)OCO4)cc12 (stereo not drawn)	–	·	–	·
O=C(Nc1nc(-c2ccccc2)cs1)C1CCCN(S(=O)(=O)c2cccc([N+](=O)[O-])c2)C1 (stereo not drawn)	–	–	?	16µM
C=C(c1ccccc1)c1ccc(N(C)C)cc1	–	–	16µM	–
Cc1cccc(CSc2cccc3cccnc23)c1	–	22.4µM	–	?
CN(C)c1ccc(-c2cc[nH]c(=O)c2N)cc1	–	·	–	·
O=C(/C=C/c1ccco1)Nc1ccc(Cl)c(S(=O)(=O)N2CCOCC2)c1	–	?	?	16µM
Cc1ccc(S(=O)(=O)N(Cc2ccccc2)c2ccccc2C(=O)Nc2ccccc2C(=O)NCc2ccco2)cc1	–	–	–	–
SMILES	A549 viability	Nrf2 ARE act	Nrf2 inh	ELG1 repair inh
N#CCCN1C(=O)C2(OCCO2)c2ccccc21	–	–	–	–
CCN(CC(=O)NCc1cccs1)C(=O)c1cccc(S(=O)(=O)N(CC)c2ccccc2)c1	–	–	?	·
O=C(/C=C/c1cccc([N+](=O)[O-])c1)Nc1cccc(NC(=O)c2cccs2)c1	–	–	?	18µM
CC1C(=O)N(Cc2cccc(F)c2)c2ccccc2N1C(=O)c1ccccc1 (stereo not drawn)	–	–	?	23µM
C=COCCCNc1ncnc2sc(-c3ccccc3)cc12	–	–	13µM	?
COn1c2c(c3c4no[n+]([O-])c4ccc31)CCCC2	–	–	–	–
Cc1nc2ccc(NC(=O)c3ccc(S(=O)(=O)N4CCOCC4)cc3)cc2s1	–	–	·	9.2µM
Cc1nc2ccc(S(=O)(=O)NC(C(=O)N3CCN(c4ccc(Cl)cc4)CC3)C(C)C)cc2s1 (stereo not drawn)	–	–	–	·
Nc1cc2ccncc2c2ccccc12	–	–	–	1.8µM
CC(C(=O)NCc1ccccc1)N1Cc2ccccc2C1=O (stereo not drawn)	–	–	–	·
CC(=O)N(Cc1cccs1)Cc1cc2ccc(C)c(C)c2nc1Cl	–	–	?	11.6µM
CC1=CC2=NC(=O)/C(=C/c3cccn3Cc3ccccc3)C(=N)N2O1	–	–	–	–
Cc1cccc(NC(=S)NCc2ccc3c(c2)cc(C)n3C)c1C	–	–	–	25.9µM
CCN(CC)S(=O)(=O)c1ccc(NC(=O)c2ccccc2N(C)S(C)(=O)=O)cc1	–	–	–	–
N#C/C(=C\c1cn(-c2ccccc2)nc1-c1cccnc1)c1nnc2n1CCCCC2	?	–	20.6µM	20.6µM
CCOC(=O)c1ccc(N2C(=O)c3[nH]nc(-c4ccc(C)cc4)c3C2c2ccc(O)cc2)cc1 (stereo not drawn)	–	–	21µM	·
O=C(N/N=C/c1cccnc1)c1ccc([N+](=O)[O-])cc1	–	–	–	–
CCN(CC)c1ccc(/C=C/c2cccc[n+]2C)c(OC)c1	7.3µM	–	5.8µM	–
CCOC(=O)c1cnc(-n2nc(C)cc2C)nc1NNc1nc(-c2ccccc2)cc(-c2ccccc2)n1	?	–	8.2µM	5.2µM
COc1ccc(C(=O)N/N=C/c2ccccn2)cc1OC	–	–	?	–
Cc1ccccc1OC(=O)CSc1nnc(-c2cccs2)o1	–	–	?	·
CCOc1ccc(-c2nc(S(=O)(=O)c3ccccc3)c(NCc3cccnc3)o2)cc1	–	–	·	15µM
COc1cccc(/C=N/n2c(N)c(S(=O)(=O)c3cccs3)c3nc4ccccc4nc32)c1	–	–	?	?
COCCNC(=O)/C(C#N)=C/c1ccc(O)cc1	–	–	–	?
CCOC(=O)c1ccc(NS(=O)(=O)c2ccc(-c3cc(C)no3)cc2)cc1	–	–	–	·
SMILES	A549 viability	Nrf2 ARE act	Nrf2 inh	ELG1 repair inh
CCc1nc(SCC(=O)NC2CCCC2)c2oc3ccccc3c2n1	–	–	–	–
CC(C)CC(N)c1csc(NC(=O)Nc2ccccc2C(C)(C)C)n1 (stereo not drawn)	·	–	·	·
Oc1cccc2ccc(/C=C/c3c(F)cccc3Cl)nc12	–	1µM	–	?
CC(C)Cc1nc2oc3c(NCc4cccnc4)ncnc3c2c2c1CCC2	–	–	–	?
C[C@@H]1CN([C@H](C)CO)C(=O)CCCn2nncc2CO[C@H]1CN(C)S(=O)(=O)c1ccc(Oc2ccccc2)nc1	·	–	·	·
Cc1nc2ccn(Cc3ccccc3)c(=O)c2cc1C(=O)N1CCN(c2ccccc2)CC1	–	–	–	8.2µM
O=C(Nc1ccc(Cl)c(S(=O)(=O)N2CCOCC2)c1)c1ccccc1-c1ccc(C(F)(F)F)cc1	–	–	?	23µM
